Test results reported in the supplement of paper PMC10105736.
A number with no mark means an inactive call.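 Rule for the calls: active = MAPPIT score above the 99th percentile of random reference set scores in the same batch; inactive = at or below it.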

Legend:
Assay in all cases: MAPPIT interaction score (arbitrary units); higher = stronger binary interaction signal, active = hit call of the paper
[1] = target: Dpm3; details: MAPPIT configuration: N-C; pair source set: screen_3
[2] = target: Dif; details: pair source set: Lit-BM-16
[3] = target: Drat; details: MAPPIT configuration: N-N; pair source set: RRS
[4] = target: Doa; details: MAPPIT configuration: N-N; pair source set: Finley_Y2H
[5] = target: DnaJ-1; details: MAPPIT configuration: N-N; pair source set: Lit-BM-16
[6] = target: Dlc90F; details: MAPPIT configuration: N-N; pair source set: Finley_Y2H
[7] = target: Mtap; details: MAPPIT configuration: N-N; pair source set: screen_1
[8] = target: E(spl)m4-BFM; details: MAPPIT configuration: N-C; pair source set: RRS
[9] = target: Doc1; details: MAPPIT configuration: N-C; pair source set: screen_3
[10] = target: E(z); details: pair source set: Lit-BM-16
[11] = target: Dysb; details: pair source set: Lit-BM-16
[12] = target: EMC2B; details: MAPPIT configuration: N-C; pair source set: Lit-BM-16
[13] = target: Dpit47; details: pair source set: RRS
[14] = target: Vps51; details: MAPPIT configuration: N-N; pair source set: Curagen_high_conf
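Note: HEK293T cells with Epo stimulation, STAT-responsive firefly luciferase reporter, fold induction versus unstimulated cells divided by the larger fold induction of two negative controls lacking either bait or prey.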

B1: BomBc1 (protein)
chain: MKCLILSFAIFVVLASQATAGNVIIGGVCQDCSPPVAENVVVGGQSYRTGRPGQGTVYINSPGAYLGALDGPIRRTGAGGGGGGGAQYPDGYSGRLPGGTYLHNKDCVGCSISGGGD
[1]
  MAPPIT interaction score: 0.481

B2: Rel (protein)
chain: MNMNQYYDLDNGKNVMFMNDASSTSGYSSSTSPNSTNRSFSPAHSPKTMELQTDFANLNLPGGNSPHQPPMANSPYQNQLLNNGGICQLGATNLINSTGVSFGVANVTSFGNMYMDHQYFVPAPATVPPSQNFGYHQNGLASDGDIKHVPQLRIVEQPVEKFRFRYKSEMHGTHGSLNGANSKRTPKTFPEVTLCNYDGPAVIRCSLFQTNLDSPHSHQLVVRKDDRDVCDPHDLHVSKERGYVAQFINMGIIHTAKKYIFEELCKKKQDRLVFQMNRRELSHKQLQELHQETEREAKDMNLNQVRLCFEAFKIEDNGAWVPLAPPVYSNAINNRKSAQTGELRIVRLSKPTGGVMGNDELILLVEKVSKKNIKVRFFEEDEDGETVWEAYAKFRESDVHHQYAIVCQTPPYKDKDVDREVNVYIELIRPSDDERSFPALPFRYKPRSVIVSRKRRRTGSSANSSSSGTESSNNSLDLPKTLGLAQPPNGLPNLSQHDQTISEEFGREKHLNEFIASEDFRKLIEHNSSDLEKICQLDMGELQHDGHNRAEVPSHRNRTIKCLDDLFEIYKQDRISPIKISHHKVEKWFIEHALNNYNRDTLLHEVISHKKDKLKLAIQTIQVMNYFNLKDVVNSTLNADGDSALHVACQQDRAHYIRPLLGMGCNPNLKNNAGNTPLHVAVKEEHLSCVESFLNGVPTVQLDLSLTNDDGLTPLHMAIRQNKYDVAKKLISYDRTSISVANTMDGNNALHMAVLEQSVELLVLILDAQNENLTDILQAQNAAGHTPLELAERKANDRVVQLLKNVYPEKGELAMTWIPCKVKEEIDSSSDESSDAGQLEIKSEEMDIETKDEDSVELDLSSGPRRQKDESSRDTEMDNNKLQLLLKNKFIYDRLCSLLNQPLGHGSDPQDRKWMQLARQTHLKQFAFIWLGAEDLLDHVKRKGASVEFSTFARALQAVDPQAYALLVNPT
[2]; MAPPIT configuration: N-C
  MAPPIT interaction score: 3.09
[2]; MAPPIT configuration: N-N
  MAPPIT interaction score: 1.57

B3: Obp84a (protein)
chain: MYSALVRACAVIAFLILSPNCARALQDHAKDNGDIFIINYDSFDGDVDDISTTTSAPREADYVDFDEVNRNCNASFITSMTNVLQFNNTGDLPDDKDKVTSMCYFHCFFEKSGLMTDYKLNTDLVRKYVWPATGDSVEACEAEGKDETNACMRGYAIVKCVFTRALTDARNKPTV
[3]
  MAPPIT interaction score: 0.229

B4: lok (protein)
chain: MARDTQGTQGTQSQASNIWTQVESQPMEKIVWGRLYGKNIKIKSLGTSSKYRIIYTHSSFSVDLNNDEFTAGRGEANDLILTLNDLPEKILTRISKVHFIIKRANCELTNPVYIQDLSRNGTFVNNEKIGTNRMRILKNDDVISLSHPTYKAFVFKDLSPNESIGLPEEINKTYYVNRKLGSGAYGLVRLVYDTRTCQQFAMKIVKKNMLSGARPSTNFSDPDRVLNEAKIMKNLSHPCVVRMHDIVDKPDSVYMVLEFMRGGDLLNRIISNKLLSEDISKLYFYQMCHAVKYLHDRGITHRDLKPDNVLLETNDEETLLKVSDFGLSKFVQKDSVMRTLCGTPLYVAPEVLITGGREAYTKKVDIWSLGVVLFTCLSGTLPFSDEYGTPAAQQIKKGRFAYGHPSWKSVSQRAKLLINQMLIVDPERRPSIDDVLQSSWLRDAPMLQKAKRLMKLDGMEIEEENFLEPPTKRSRR
[4]
  MAPPIT interaction score: 0.00241

B5: Mlf (protein)
chain: MSLFGALMGDFDDDLGLMNNHMNHTMNAMNMQMRSMNRLMNSFMPDPFMQVSPFDQGFQQNALMERPQMPAMPAMGLFGMPMMPNFNRLLNADIGGNSGASFCQSTVMTMSSGPDGRPQIYQASTSTKTGPGGVRETRRTVQDSRTGVKKMAIGHHIGERAHIIEKEQDMRSGQLEERQEFINLEEGEAEQFDREFTSRASRGAVQSRHHAGGMQAIMPARPAAHTSTLTIEPVEDDDDDDDDCVIQEQQPVRSSAGRHYSSAPTAPQNSGNIATAAAPTPTSSPTTYDTSNGNNNNYVSSRRSYLRNGHGHSLATPRRPLRTPPSSPLATVSTSPSIHPHPYAANPRRQQRAVKHFHTEDEAASSYKAVKRGKKK
[5]
  MAPPIT interaction score: -0.321

B6: Mtap (protein)
chain: MITIKCKDTNLDPLPVKIGIIGGSGLDDPDILEQRQERVVETPYGEPSDALIEGEINGVQCVLLARHGRKHDIMPSNVNYRANIWALRDVGCTHLIVSTACGSLREEIKPGNLVVPHDFIDRTTKRLQTFYDGKAQSPRGVCHLPMFPAFSERTRNILLQAAKELEIPAHDKATIVTIEGPRFSSRSESHMFRQWGGDLINMTTCPEVVLAKEAGLLYGSVAIATDYDCWRMGCEGVNVQDVLRTFAENVIKVKKILVNAVGRIAKEDWSEDILNAKQCVCNNTMSGAM
[6]
  MAPPIT interaction score: 0.638
[7]
  MAPPIT interaction score: 5.81 (active)

B7: RFeSP (protein)
chain: MMNAVSRAYVRGGAQVLSTGLKASGVAVNSMANRQAHTDLQVPDFSAYRRESVKDSRRRNDTAEERKAFSYLMVGAGAVGGAYAAKGLVNTFIGSMSASAEVLAMAKIEIKLSDIPEGKSVTFKWRGKPLFIRHRTAAEIETERNVPTSTLRDPEADDQRVIKPEWLVVIGVCTHLGCVPIANAGDWGGYYCPCHGSHYDASGRIRKGPAPLNLEVPTHEFPNEGLLVVG
[8]
  MAPPIT interaction score: 0.917

B8: MED19 (protein)
chain: MMSNYGNMMDSPKSSPHGGGRSPVVARQDSSGTLKTTISLGKTPTIIHTGPFYSMKEPPAKAELTGDKDLMTEYGLHHTLTKFKEKKFKESLASFLQNIPGINDLITHPVENSTLRSVIEKPPIGGKELLPLTPVQLAGFRLHPGPLPEQYRTTYVTPARKHKNKHKKQKHKDGVTTGQESTLLDSAGLETYEKKHKKQKRHEDDKERKKRKKEKKRKKKNQSPEPGVGLLPGGASLGGAAGVMGATSLGSLGGGPGGPGLSSLSASMGPGVVGNMNSFSSSMQMQQQQQMPMQQQQMSSGGLLGSVLGTSGGPGGGGGGGGGGGGGVGGSLLMSQF
[9]
  MAPPIT interaction score: -0.0798

B9: Pcl (protein)
chain: MMNNHFHLQHDHPPQNVAHPFMQQPSTAVPSAPPATYGYLAQPAGQQPQWMTTTYQILPPSVGPATVAKRYYATTGPQTTHPTHPSTIQITNSFAQQSTPPKQQAATSCSPFKANNIRIISTAPSVYSLNKPPQEAHSTYAPVQSYYLPSGGGQTAGQINLLAASGTGKQLQPPPLVPVTNSTSPPSTVVLDRINICINNHYTETPTSLSSSLTTAQQPSPIIPAIQHKAILPLIDSSTADSSSCSSSSVSSSSYSGTATTSAAVVIVDEPDSTTTTPQTPPTTPEAMSSPGKSSPSPPLLATQSLLKGVNSMKPSFKTVEAAPPTPPTPPSPPPPPPAPPVAAPSPAVTYALQEDVFIKCNDGRFYLGTIIDQTSDQYLIRFDDQSEQWCEPDKLRKLGGGSSITAGGGGASTTESTNTSPSGPMCVACKRSDIEDVVEICERCGRGYHRGCTVEIVTGSGIWSCKRCAKPMKMQQPVSHKITKPAGICRQLPYHADKLSWDEKHRVNEEQIYCYCGKPGKFDHNMLQCCKCRNWFHTQCMQNFKKKLLRGDMFFVFCCTVCNNGIEFVRRMQIEWVDVLHIALYNLRKHQHQKYHHLLNDIWPFILEQRHQLPICEKWRTLPETALMERLKQTLKDYSDRFVCGREFKRAPAFYALRHSGPPHIPKVFLEPHEELSDELLEKRFKLMLMPEEPDEGANELPKRVPKDVYEFNTDEDDPVETSEDEIPIKQIIEKAKKQAAQKADKHDELPLKPDLADDNANDGDPGKLPAPIPPLLDANSSRKRKAFRLSKRYDNSRNHCDLSSDENSSSSRGTSSLDLIIPPPVNFLGRNNPFLMATPKKASQGRSISVGTGVGVNGIINSIFKLKGTSKEQPRMVRTIKRRLSAKDITIGPNQEVRRRRTRRLTTAIEVISTTTINPIPSHYLPIYAKDLQPPAPPMGKPTHGRLLRQRPQKQSPSQSRRNSTSSTATSSSSNGIGAPGHSMLDLKQSVNKYFGGAMNRIDAGEPFAIRAKRRMGNGQVQYLVEWGGDTATTAIGLLGN
[10]; MAPPIT configuration: N-C
  MAPPIT interaction score: 0.709
[10]; MAPPIT configuration: N-N
  MAPPIT interaction score: 3.05 (active)

B10: Snapin (protein)
chain: MDSDSTVTSLEENTENFCTNPTRDILAEGITNLFKPTIERLDERVASTIQLQAELRGQLDALAAQLRDIEKAQSQIPEFADKVKELLNVKHKVTVISNVLVTSQERLTGLHKLIEKEQRRRQALLDSALSTNIS
[11]; MAPPIT configuration: N-C
  MAPPIT interaction score: -2.54
[11]; MAPPIT configuration: N-N
  MAPPIT interaction score: 0.529

B11: EMC8-9 (protein)
chain: MCDYKVSERAYAKLIFHAAKYPHQAVNGLLLAEKTSKGSQVEIVDAIPLFHQCLYVTPMAEVALMLIDAHAEREGLVIAGYYAAPENFYDNQVDKTPAAKIADKIQENFKNACFVVVDNKLMTLQHDRAAIQVFNCPGDSGARWSKAKFTLSQASDTLEGVSLLLKRGAMRDLVDFDNHLDNPDKNWTNDFLNQPLNDLQKLY
[12]
  MAPPIT interaction score: -4.28

B12: pho (protein)
chain: MAYERFGIILQSEQYDEDIGNTKVNQKMNEGNHYDLHRKNAFDRIIHSESKKGDNVINYNIHENDKIKAADNIFSSKLKMNPNMSYEMNINCFKNIGYGENQETSKVLTNSLSNNDINTEESGVVDKNSPFLTLGTTILNSNGKSRRWEQKLVHIKTMEGEFSVTMWASGISDDEYSGSDQIVGASDLLKGKEEFGIDGFTSQQNKEYQKMESKFTNAQTLEMPHPISSVQIMDHLIKERGNLSQENNISERILSKTTLSFEEPILLPDSSSIELVNETAAMTINNHRTLSNHTGNTGDLHALPSSVPFRIGLHEGQVNDCLSTISQSTHQDNTDSTGCGEMNLSEVTVSYTNDKKIACPHKGCNKHFRDSSAMRKHLHTHGPRVHVCAECGKAFVESSKLKRHQLVHTGEKPFQCTFEGCGKRFSLDFNLRTHVRIHTGDRPFVCPFDACNKKFAQSTNLKSHILTHAKAKRNTSISGKSGCSNAESNSQSEDTSANYVKVELQDSVTENHVPFVVYAD
[10]; MAPPIT configuration: N-C
  MAPPIT interaction score: 0.498
[10]; MAPPIT configuration: N-N
  MAPPIT interaction score: 0.583

B13: Os-C (protein)
chain: MGFHMGRQLLLSGFLLVMLQMVTQTQARPQDVITVAGEETEVVIKREGDDDGDDDDSSSEETVEDSEESRRRRREVNTDNTPSARAVIPGEQVVPILLEAILPSVDAAGDRFARSVQFLKNLTPGSELFAVEKNE
[13]; MAPPIT configuration: N-C
  MAPPIT interaction score: 1.62
[13]; MAPPIT configuration: N-N
  MAPPIT interaction score: 0.00721
[14]
  MAPPIT interaction score: -0.071
